From the supplement of paper PMC6555819

system: VDR:RXRa (NR concentration 270 nM, RXRa partner concentration 90 nM); assay: PBM binding z-score (relative to random genomic background probes); higher = stronger binding; sequences stand for … in GC…GCGATTGACAGCGTAGAATGAAGG
Procedure: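 Protein-binding microarray (Agilent 4x180K custom design, double-stranded 60-nt probes: 5' GC cap, 34-nt variable region, 24-nt constant primer region; full probe sequence given). Purified or IVT nuclear receptor:RXRα heterodimers (3:1 NR:RXRα, mostly 270:90 nM) or homodimers were incubated for 1 h in PBS with 2% milk and no ligand, then detected with Alexa488 antibodies. Fluorescence from o1-orientation probes (~5 replicates averaged) was converted to z-scores against 500 random hg19 background probes. Variable regions are seed direct-repeat (DR0–DR5) sites, all their single-nucleotide variants and half-site ablations.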

Row | Sequence | PBM binding z-score
1 | GCGACTGGGGCAAAGCAGGTAACCATAAGGTTGG | -0.313
2 | ATACCAAGGTGCTCGTGAGGTCGTTGATACTAAC | 2.34
3 | GCAATTAGTTGAAAGGGCAACCGAATGATTCTCG | 0.238
4 | CCGAATGGGGCAAAGGTTACCATACTCAGTACGA | 1.77
5 | AGAACGAGGGCAATGAGTTGACAGCACGGGTGGC | 5.03
6 | CCTAGTTGGTCAGGCGGTCACACACCGGATATGA | 0.0126
7 | ACAGACAGGTGATGAAGGTAACTCGGGCTATCAT | 0.101
8 | TGAATGAGGTTAAACATCAGGGAACGTGGCGTCG | 1.87
9 | TCATATAGGTAAAAGGTGAGAGTCGGTGTGGTAA | 1.29
10 | CCAGCTAGGTCATGGTCAGCTAATCTACAGTATG | 1.6
11 | CCTGCTAGGTCAATAGTCAGCTAAAGCAGCTCGC | 0.487
12 | ATCCAAAGGTCGACGAGGTGAGTATACACCGTTT | 5.23
13 | TCATGTAGGTAAATGCTAGGTGAAAGTCCGATCT | 0.587
14 | ACTAGCAGGCCCAGTTTGGGTCACTCAAACAAAG | -0.198
15 | ATCTCTAGGTAAGACTCAGATCAGTGAAGAACGC | 0.238
16 | CGAACTAGGTCAGAACAGGACAGTGGAGGATGAT | 0.581
17 | TCTATTAGTTGATTAGGGCAACGGAAACAGCGGA | 0.621
18 | CGAACTAGGTCATCCAGGACAGTGAATACATTGA | 4.73
19 | GCTCGGAGGATAAGGTCAGAGCTTTGTCCGTAGA | 1.15
20 | TCTATTACTTGAAGGGCAACCGACGAGTCCGTTT | 1.28

Row | Sequence | PBM binding z-score
21 | CGAACTAGGTCATCCAGGGCAGTGAATACATTGA | 5.26
22 | GGCACGAGGGCATTCGAGTTGATAGCATGGCGAT | 3.54
23 | ATCGAAAGGTCGTGGGGTGAGTATACAGAAAGGC | 4.83
24 | CCAACTAGGTCACAGAGGTCAAAGTCCGTGCGTA | 7.88
25 | TCGAGCAGGTTACCAATGGGGCATTCAGCTTTCT | 0.08
26 | AGTCAAAGTTCAGGACGAGGTAACCTAAAGCACG | 2.94
27 | TTACCAGGGTGAAGGTCGTTGATCCCTCTGTAGA | 1.65
28 | ACTTACGGGTCAACGAGGTTATAGCGCGCGTATA | 7.58
29 | TCTATTAGTTCATTAGGGCAACCGAAACAGCGGA | 2.2
30 | TCTTGTAGATCAAAGGCTAAGAAAGCCGAAGCCT | -0.203
31 | CCTACTGGGCCAAAAACGTCATTGATGCCGATAA | -0.0711
32 | ACTAGCATGCCAAGGGTCACTCAAGATTAGTCCG | 2.93
33 | TCTTGTAGATGAGCAGGTTAAGAAAGCTGGCCAA | -0.0672
34 | ACTATAAGTTGAGACGAGGGCAACCGATAGGTTG | 1.75
35 | CGTCCCAGGTCAATGCTAGGTCAGTGAAAGCATT | 3.68
36 | TTACCAAGGAGAGCTGAGGTCGTTGATCCAACTC | 1.15
37 | ATCTCTAGGTAACCAAGTTCCGTGAATGCCGAAC | 0.306
38 | ACTCGGAGGACAAAGGTCAGAGTTACGCCAGTGA | 3.42
39 | CCTATTTGTTGACCATAAGGGCAACCGAAGCTCG | 1.09
40 | ACTATTAGTTGAGACTAGGGCAACCGATAGGTTG | -0.386
